Compounds with a hit are over-represented: about 3.5% of the library has one in this group of screens.
GPR151 activ – activators of human GPR151, primary screen, cell-based, PathHunter beta-arrestin, luminescence; G-protein coupled receptor 151 (Homo sapiens), Q8TDV0; PathHunter beta-arrestin GPR151 cells; activation, % at 11.2 µM; 650,000 compounds, 1% hits; in the data active = activation above about 4.9%;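 note: 0% = median of compound wells and 100% = cells with positive control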
TEAD-YAP block – TEAD-YAP interaction inhibition, primary screen, TEAD-YAP interaction inhibitor project, luminescence, HEK-TIYL cells; 640,000 compounds, 1.4% hits; TEAD-Gal4/YAP UAS-luciferase luminescence; inhibition, % at 9.12 µM; in the data active = inhibition above about 32%;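 note: 0% = median of test compound wells and 100% = reference inhibitor wells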
FBW7 act – FBW7 E3 ligase activators, primary screen, biochemical, AlphaScreen, human | F-box/WD repeat-containing protein 7 (Homo sapiens), Q969H0 | 650,000 compounds, 0.13% hits | AlphaScreen FBW7–phospho-cyclin E peptide binding, activator screen | normalized activity (activation), % at 26.1 µM | AID 1259310, 2017; in the data active = normalized activity above about 1.9%;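 note: purified mutant Fbw7 with reduced substrate affinity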
MITF inh – MITF inhibitors, primary screen, biochemical, AlphaScreen, human; Microphthalmia-associated transcription factor (Homo sapiens), O75030; AlphaScreen MITF homodimerization, bead proximity signal; inhibition, % at 2.6 µM; 650,000 compounds, 0.91% hits; in the data active = inhibition above about 50%;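 note: 0% = vehicle wells with protein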
Target sequence (O75030 whole entry, looked up): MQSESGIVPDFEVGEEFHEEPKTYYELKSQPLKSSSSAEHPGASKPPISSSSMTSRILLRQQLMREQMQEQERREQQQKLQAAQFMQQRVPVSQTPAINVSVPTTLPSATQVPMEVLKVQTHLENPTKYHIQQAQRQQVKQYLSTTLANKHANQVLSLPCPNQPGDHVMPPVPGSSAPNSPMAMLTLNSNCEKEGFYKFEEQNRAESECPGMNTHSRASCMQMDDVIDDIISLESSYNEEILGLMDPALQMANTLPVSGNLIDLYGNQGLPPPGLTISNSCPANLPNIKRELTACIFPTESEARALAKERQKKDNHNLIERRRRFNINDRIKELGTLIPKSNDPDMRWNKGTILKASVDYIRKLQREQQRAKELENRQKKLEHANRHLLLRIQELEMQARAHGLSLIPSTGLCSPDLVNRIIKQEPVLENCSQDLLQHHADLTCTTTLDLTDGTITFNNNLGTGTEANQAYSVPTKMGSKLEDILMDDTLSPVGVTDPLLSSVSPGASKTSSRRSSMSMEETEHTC
MITF confirm – MITF inhibitors, retest of hits, confirmation, biochemical, AlphaScreen, triplicate; shares compounds with MITF inh; AlphaScreen MITF homodimerization, biotin/His-MITF beads; inhibition, % at 2.6 µM; 4,700 compounds, 16% hits; AID 1259372, 2018;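 active = inhibition above a cutoff derived from the DMSO control wells, cut at about 28% in these data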;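 note: 0% = MITF dimer wells with DMSO only; inhibitors lower the bead chemiluminescence by keeping MITF from dimerizing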
AS interf DR – AlphaScreen optical interference compounds, dose response, counter-screen, biochemical, HTS. shares compounds with MITF inh. 480 compounds, 6% hits. AlphaScreen optical interference counterscreen, cell-free. IC50, µM; call rule not given here
AS interf ctr – AlphaScreen optical interference compounds, counter-screen for MITF inhibitor project, biochemical, triplicate; shares compounds with MITF inh; LysRS AlphaScreen counterscreen, signal interference; inhibition, % at 2.6 µM; 4,700 compounds, 7.6% hits; AID 1259376, 2018;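 active = inhibition above a cutoff derived from the DMSO control wells, cut at about 30% in these data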
Active calls of the source: *; / = no result shown.

SMILES	GPR151 activ	TEAD-YAP block	FBW7 act	MITF inh	MITF confirm	AS interf ctr	others
CCOc1ccc2nc(N=C(NC(=O)c3ccccc3)NC(=O)c3ccccc3)nc(C)c2c1	0	-10	0	71*	-2	11
CCOC(=O)c1ccc(CN(Cc2ccc(C)cc2)S(=O)(=O)c2ccc(F)c(C(=O)Nc3c(C)cc(C)cc3C)c2)cc1	0	-4	0	-2	/	/
COc1ccc(C(=O)N/C(=C\c2ccc([N+](=O)[O-])cc2)C(=O)Nc2ccc(C)c(C)c2)c(Cl)c1	-1	-15	1	61*	-1	-3
COc1ccccc1C(=O)Nc1ccc2nc(SCC(C)=O)sc2c1	1	-43	0	6	/	/
CCCCNS(=O)(=O)c1ccc(NC(=O)CC(C)c2ccccc2)cc1 (stereo unspecified)	2	23	0	-12	/	/
CCCC(C)C(=O)Nc1ccccc1C (stereo unspecified)	0	2	1	51*	1	9
O=C(/C=C\c1ccccc1)Nc1c2c(nn1-c1cccc(Cl)c1)CSC2	2	-3	0	67*	10	-1
COc1cccc2cc(C(=O)N3CCC(Cn4cnc5ccccc54)CC3)oc12	1	14	0	60*	5	21
COc1ccc(/C=C(/NC(=O)c2ccccc2)C(=O)Nc2ccc(F)cc2)cc1OC	0	4	0	67*	0	11
CSc1ccc(Cc2nnc(NC(=O)C34CC5CC(CC(C5)C3)C4)o2)cc1	-1	11	0	52*	-9	19
CCOc1cccc(/C=N/NC(=O)c2ccc(C)cc2C)c1O	0	0	-1	-4	/	/
O=C(COc1ccc(Cl)cc1)NC(=O)NCc1ccco1	-1	8	0	-17	/	/
COc1ccccc1Nc1c2c(nc3ncnn13)CCC2	0	-7	0	1	/	/
CC1CN(C2CCN(S(=O)(=O)c3ccc4ccccc4c3)CC2)CC(C)O1 (stereo unspecified)	0	0	0	52*	3	7
O=C(Cc1ccccc1)N1CCC(N2CCN(Cc3ccccc3)CC2)CC1	1	6	0	66*	2	9
C=C(C)CSc1nnc2n(-c3ccccc3C)c(=O)c3c4c(sc3n12)CCCC4	0	5	0	70*	-3	-3
Cn1ccnc1SCc1cc(=O)c(OC(=O)c2cccc(Cl)c2)co1	0	0	0	10	/	/
Cc1ccc(/C(O)=C2/C(=O)C(=O)N(CCN3CCOCC3)C2c2ccc(C(C)C)cc2)cc1 (stereo unspecified)	0	-9	0	-3	/	/
Cn1cccc1Cc1nnc(SCC(=O)NO)n1Cc1ccccc1	1	-2	0	-6	/	/
CC(C)N(C(=O)COC(=O)c1cc(-c2ccco2)nc2ccccc12)C(C)C	-1	-4	0	54*	45*	7	AS interf DR=>6.8
COc1ccc(CN2CCN(Cc3ccccc3C(F)(F)F)CC2)c(OC)c1	0	7	0	78*	16	14
Cn1cnnc1Sc1ccc([N+](=O)[O-])c2cnccc12	0	2	0	-4	/	/
O=[N+]([O-])c1cc2c(cc1CN1CCCCCC1)OCO2	0	5	0	52*	3	1
CCOc1ccc(Br)cc1C1C(C#N)=C(N)SC(N)=C1C#N	0	10	0	5	/	/
Cc1ccccc1NS(=O)(=O)c1ccc2ccccc2c1	0	3	0	12	/	/
SMILES	GPR151 activ	TEAD-YAP block	FBW7 act	MITF inh	MITF confirm	AS interf ctr	others
Cc1cccc(Cl)c1OCCOCCNCCN	1	9	0	61*	12	13
CCN1CCN(C2CCN(Cc3ccc(OC)c(OC)c3OC)CC2)CC1	-1	3	0	61*	-13	-7
COc1ccc(Br)cc1C1NC(=O)NC(C)=C1C(=O)OCC(C)C (stereo unspecified)	-1	-7	0	5	/	/
CN(C)[C@@H]1C(=O)C(C(=O)NCN2CCCC2)=C(O)[C@@]2(O)C(=O)C3=C(O)c4c(O)cccc4[C@@](C)(O)[C@H]3C[C@@H]12	0	-2	0	75*	81*	22	AS interf DR=>6.5
CCCn1ncc(CN2CCN(Cc3ccccc3C)C(CCO)C2)c1C (stereo unspecified)	-3	8	0	5	/	/
COc1ccc(CN2CCC(N3CC(C)OC(C)C3)CC2)cc1 (stereo unspecified)	-1	1	0	87*	-4	0
Cc1cc(Cl)ccc1OCCN1CCNCC1	0	9	0	73*	-4	0
COc1ccc(Cn2c(O)c(C=Nc3ccc(Cl)cn3)c3ccccc3c2=O)cc1	-3	-9	0	21	/	/
CCOC(=O)/C=C1\NC(c2ccccc2)=C(c2ccccc2)C1=O	-1	-7	0	56*	8	17
COc1ccc(-c2cnc3ccc(NC4CCOCC4)nn23)cc1OC	1	2	0	-9	/	/
CCOc1ccc(CN2CCN(C3CCC(C)CC3)CC2)cc1 (stereo unspecified)	0	3	0	71*	3	9
Cc1ccc(/C=N/Nc2cccc(C(=O)O)c2)o1	-7	12	0	59*	9	-2
Cc1ccc(S(=O)(=O)Nc2ccccc2C(=O)NCc2ccccc2)cc1[N+](=O)[O-]	1	6	0	-2	/	/
O=C(/C=C/c1cccs1)Nc1cc([N+](=O)[O-])ccc1Cl	1	-1	0	15	/	/
NC(=O)C1CCN(CC(=O)Nc2c3c(nc4ccccc24)CCC3)CC1	-1	3	0	0	/	/
COCCCNc1ccc([N+](=O)[O-])cc1C(=O)Nc1cccc(C)n1	-1	0	0	52*	8	10
Cc1cc(C)n(-c2nc(-c3ccc(Br)cc3)cs2)n1	0	-11	0	-8	/	/
COc1ccc(C(=O)Nc2nc3ccccc3n2C)cc1	-5	6	0	0	/	/
COc1cc(CN2CCN(Cc3cccc(OC)c3OC)CC2)c([N+](=O)[O-])cc1OC	0	-9	0	52*	4	3
CCCCn1c(-c2ccccc2)nc(=S)c2c1CCCC2	-2	13	0	9	/	/
